Publication PMC7862700, “An all-to-all approach to the identification of sequence-specific readers for epigenetic DNA modifications on cytosine”

Key:
Assay in all cases: DAPPL (digital affinity profiling via proximity ligation, sequencing); 10 mM Tris-HCl pH 7.5, 50 mM NaCl, 1 mM DTT, 4% glycerol, room temperature, 30 min; GST-TFs on glutathione beads, 16-mer random dsDNA library, 0.1% formaldehyde crosslink after washing; high values mean tight binding
Conditions in all cases: protein: recombinant; tags: N-terminal GST; dsDNA, one strand shown
FLI1 = molecular target: T1, FLI1 (Homo sapiens, UniProt Q01543 1-452)
T1 sequence: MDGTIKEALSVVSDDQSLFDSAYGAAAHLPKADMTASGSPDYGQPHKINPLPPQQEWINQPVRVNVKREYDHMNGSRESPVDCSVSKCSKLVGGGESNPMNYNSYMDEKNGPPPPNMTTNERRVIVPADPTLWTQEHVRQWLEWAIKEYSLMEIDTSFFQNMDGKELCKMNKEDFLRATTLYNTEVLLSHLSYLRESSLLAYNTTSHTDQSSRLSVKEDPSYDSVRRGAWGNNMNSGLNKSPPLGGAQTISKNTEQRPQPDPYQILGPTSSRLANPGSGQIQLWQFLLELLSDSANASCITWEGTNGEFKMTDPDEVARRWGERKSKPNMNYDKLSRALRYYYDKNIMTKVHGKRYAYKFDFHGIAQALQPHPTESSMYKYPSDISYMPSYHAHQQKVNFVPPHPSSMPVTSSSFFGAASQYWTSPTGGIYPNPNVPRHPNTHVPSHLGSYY
In short: (§1)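 After expression in yeast as GST fusions, human transcription factors were bound to glutathione beads, DNA-barcoded and mixed with a tag-only sample. The pools were incubated with 200 nmole of a 16-mer random double-stranded DNA library in Tris/NaCl/DTT/glycerol buffer (30 min, room temperature), washed and crosslinked with 0.1% formaldehyde. Proximity ligation with BsaI/T4 ligase ran for 1 h at 37 °C, before PCR amplification and sequencing on an Illumina NextSeq500. Binding signal is a hexamer's read frequency for a factor divided by its frequency for the tag-only sample.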

ELK1 = molecular target: T2, ELK1 (Homo sapiens, UniProt P19419 1-428)
T2 sequence: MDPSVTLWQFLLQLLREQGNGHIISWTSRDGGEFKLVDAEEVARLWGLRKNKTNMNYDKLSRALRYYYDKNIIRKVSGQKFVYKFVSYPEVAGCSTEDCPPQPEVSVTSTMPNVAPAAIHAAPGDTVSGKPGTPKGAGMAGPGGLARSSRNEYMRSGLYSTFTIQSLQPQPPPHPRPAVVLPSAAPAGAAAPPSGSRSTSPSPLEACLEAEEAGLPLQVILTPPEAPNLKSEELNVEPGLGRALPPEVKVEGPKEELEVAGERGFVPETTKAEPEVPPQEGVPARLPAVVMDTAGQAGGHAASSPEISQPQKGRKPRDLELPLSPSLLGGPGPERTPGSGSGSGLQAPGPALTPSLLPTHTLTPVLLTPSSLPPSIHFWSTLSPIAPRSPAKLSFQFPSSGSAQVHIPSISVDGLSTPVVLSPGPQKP
In short: as §1

GABPA = molecular target: T3, GABPA (Homo sapiens, UniProt Q06546 1-454)
T3 sequence: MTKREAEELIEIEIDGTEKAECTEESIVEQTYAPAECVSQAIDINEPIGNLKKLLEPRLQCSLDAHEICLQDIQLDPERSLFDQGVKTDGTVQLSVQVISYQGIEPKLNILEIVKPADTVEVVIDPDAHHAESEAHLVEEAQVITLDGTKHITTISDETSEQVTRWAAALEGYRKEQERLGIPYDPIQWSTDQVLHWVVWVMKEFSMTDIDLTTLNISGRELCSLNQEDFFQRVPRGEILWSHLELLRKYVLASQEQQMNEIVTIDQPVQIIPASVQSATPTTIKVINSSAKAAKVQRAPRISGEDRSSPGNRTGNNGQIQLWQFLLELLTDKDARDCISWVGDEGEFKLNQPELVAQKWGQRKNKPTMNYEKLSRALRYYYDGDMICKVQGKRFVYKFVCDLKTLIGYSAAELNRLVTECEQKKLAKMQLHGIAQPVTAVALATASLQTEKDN
In short: as §1

ERG = molecular target: T4, ERG (Homo sapiens, UniProt P11308 1-479)
T4 sequence: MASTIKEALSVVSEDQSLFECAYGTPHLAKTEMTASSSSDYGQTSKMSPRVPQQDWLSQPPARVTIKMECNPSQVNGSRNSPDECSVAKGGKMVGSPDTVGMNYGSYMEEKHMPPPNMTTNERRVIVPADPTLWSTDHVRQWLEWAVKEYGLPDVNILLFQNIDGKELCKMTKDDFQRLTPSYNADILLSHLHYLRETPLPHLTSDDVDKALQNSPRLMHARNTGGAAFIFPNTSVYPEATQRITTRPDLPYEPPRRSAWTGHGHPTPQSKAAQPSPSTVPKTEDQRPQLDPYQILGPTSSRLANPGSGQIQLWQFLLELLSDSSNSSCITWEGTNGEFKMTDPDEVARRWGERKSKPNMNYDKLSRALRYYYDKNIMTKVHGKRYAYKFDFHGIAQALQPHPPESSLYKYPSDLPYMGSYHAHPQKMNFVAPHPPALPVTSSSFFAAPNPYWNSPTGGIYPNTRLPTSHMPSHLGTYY
In short: as §1

ELF1 = ELF1 (Homo sapiens, UniProt P32519 1-619)
Chain of ELF1 (P32519 whole entry): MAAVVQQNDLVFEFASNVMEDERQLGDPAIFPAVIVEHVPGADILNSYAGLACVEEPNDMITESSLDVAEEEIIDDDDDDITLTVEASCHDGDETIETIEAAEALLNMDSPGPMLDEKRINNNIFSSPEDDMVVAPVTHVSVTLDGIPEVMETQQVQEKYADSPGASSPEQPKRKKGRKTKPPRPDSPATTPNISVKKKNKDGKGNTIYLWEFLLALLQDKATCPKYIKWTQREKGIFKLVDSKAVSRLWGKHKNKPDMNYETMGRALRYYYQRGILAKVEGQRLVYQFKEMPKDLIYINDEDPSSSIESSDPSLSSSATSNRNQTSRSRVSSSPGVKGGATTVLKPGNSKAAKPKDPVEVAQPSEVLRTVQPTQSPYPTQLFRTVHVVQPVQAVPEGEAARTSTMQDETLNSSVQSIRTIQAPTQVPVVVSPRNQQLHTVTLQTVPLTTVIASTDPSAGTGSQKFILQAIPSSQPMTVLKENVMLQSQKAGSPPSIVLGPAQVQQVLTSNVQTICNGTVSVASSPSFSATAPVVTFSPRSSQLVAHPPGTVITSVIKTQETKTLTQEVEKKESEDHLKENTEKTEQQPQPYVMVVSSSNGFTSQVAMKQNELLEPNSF
In short: as §1

EHF = molecular target: T5, EHF (Homo sapiens, UniProt Q9NZC4 1-300)
T5 sequence: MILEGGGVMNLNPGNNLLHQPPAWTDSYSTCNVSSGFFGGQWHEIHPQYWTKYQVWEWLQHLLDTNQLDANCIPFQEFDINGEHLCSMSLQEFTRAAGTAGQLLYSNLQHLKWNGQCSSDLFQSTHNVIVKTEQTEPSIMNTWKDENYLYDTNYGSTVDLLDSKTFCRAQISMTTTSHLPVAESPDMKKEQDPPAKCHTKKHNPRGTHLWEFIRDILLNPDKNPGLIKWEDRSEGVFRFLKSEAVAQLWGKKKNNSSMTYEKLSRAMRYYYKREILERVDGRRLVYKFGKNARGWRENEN
In short: as §1

SPIB = SPIB (Homo sapiens, UniProt Q01892 1-262)
Chain of SPIB (Q01892 whole entry): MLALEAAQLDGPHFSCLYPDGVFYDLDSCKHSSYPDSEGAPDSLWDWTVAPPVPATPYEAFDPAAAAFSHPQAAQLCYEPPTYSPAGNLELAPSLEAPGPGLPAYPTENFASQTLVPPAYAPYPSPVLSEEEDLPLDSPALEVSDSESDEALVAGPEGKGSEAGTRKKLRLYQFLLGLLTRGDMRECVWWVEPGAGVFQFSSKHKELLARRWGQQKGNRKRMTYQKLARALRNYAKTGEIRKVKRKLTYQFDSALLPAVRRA
In short: as §1

ELK3 = molecular target: T6, ELK3 (Homo sapiens, UniProt P41970 1-407)
T6 sequence: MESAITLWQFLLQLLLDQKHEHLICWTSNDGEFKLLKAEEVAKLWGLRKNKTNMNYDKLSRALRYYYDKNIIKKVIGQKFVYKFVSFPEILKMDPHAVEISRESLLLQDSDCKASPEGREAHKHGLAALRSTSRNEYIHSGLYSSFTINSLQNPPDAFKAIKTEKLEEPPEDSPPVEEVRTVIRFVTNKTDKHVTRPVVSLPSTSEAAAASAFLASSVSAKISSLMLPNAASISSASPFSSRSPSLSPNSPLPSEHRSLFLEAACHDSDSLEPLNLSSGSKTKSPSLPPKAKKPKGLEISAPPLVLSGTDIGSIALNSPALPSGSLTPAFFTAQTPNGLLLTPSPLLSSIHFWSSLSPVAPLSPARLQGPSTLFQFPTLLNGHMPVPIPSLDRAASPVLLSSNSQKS
In short: as §1

FEV = molecular target: T7, FEV (Homo sapiens, UniProt Q99581 1-238)
T7 sequence: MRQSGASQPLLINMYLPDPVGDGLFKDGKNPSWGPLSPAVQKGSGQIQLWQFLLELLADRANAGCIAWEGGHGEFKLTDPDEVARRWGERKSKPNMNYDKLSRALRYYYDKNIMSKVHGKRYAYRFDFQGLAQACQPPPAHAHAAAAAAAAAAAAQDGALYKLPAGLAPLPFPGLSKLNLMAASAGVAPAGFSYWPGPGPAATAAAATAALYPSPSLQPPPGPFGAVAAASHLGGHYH
In short: as §1

ETV5 = ETV5 (Homo sapiens, UniProt P41161 1-510)
Chain of ETV5 (P41161 whole entry): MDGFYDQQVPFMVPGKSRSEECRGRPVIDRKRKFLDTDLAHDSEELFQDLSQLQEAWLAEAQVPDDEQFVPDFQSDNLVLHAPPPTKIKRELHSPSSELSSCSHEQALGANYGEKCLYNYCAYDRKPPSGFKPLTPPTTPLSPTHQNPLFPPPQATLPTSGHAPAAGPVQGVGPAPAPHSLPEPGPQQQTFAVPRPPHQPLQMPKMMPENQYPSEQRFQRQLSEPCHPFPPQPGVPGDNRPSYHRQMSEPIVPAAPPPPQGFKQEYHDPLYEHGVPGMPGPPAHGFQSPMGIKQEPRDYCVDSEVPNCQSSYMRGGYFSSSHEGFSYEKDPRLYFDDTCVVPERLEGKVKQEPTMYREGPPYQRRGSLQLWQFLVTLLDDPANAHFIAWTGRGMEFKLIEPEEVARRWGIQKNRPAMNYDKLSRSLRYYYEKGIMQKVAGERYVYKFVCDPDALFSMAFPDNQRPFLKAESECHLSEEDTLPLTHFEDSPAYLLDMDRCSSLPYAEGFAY
In short: as §1

SPIC = molecular target: T8, SPIC (Homo sapiens, UniProt Q8N5J4 1-248)
T8 sequence: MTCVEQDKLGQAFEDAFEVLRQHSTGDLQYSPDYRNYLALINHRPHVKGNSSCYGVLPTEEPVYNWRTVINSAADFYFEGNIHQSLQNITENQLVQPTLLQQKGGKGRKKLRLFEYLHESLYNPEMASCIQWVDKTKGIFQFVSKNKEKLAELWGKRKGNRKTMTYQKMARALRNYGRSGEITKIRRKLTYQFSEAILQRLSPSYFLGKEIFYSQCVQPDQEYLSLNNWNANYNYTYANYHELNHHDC
In short: as §1

ELF4 = ELF4 (Homo sapiens, UniProt Q99607 1-663)
Chain of ELF4 (Q99607 whole entry): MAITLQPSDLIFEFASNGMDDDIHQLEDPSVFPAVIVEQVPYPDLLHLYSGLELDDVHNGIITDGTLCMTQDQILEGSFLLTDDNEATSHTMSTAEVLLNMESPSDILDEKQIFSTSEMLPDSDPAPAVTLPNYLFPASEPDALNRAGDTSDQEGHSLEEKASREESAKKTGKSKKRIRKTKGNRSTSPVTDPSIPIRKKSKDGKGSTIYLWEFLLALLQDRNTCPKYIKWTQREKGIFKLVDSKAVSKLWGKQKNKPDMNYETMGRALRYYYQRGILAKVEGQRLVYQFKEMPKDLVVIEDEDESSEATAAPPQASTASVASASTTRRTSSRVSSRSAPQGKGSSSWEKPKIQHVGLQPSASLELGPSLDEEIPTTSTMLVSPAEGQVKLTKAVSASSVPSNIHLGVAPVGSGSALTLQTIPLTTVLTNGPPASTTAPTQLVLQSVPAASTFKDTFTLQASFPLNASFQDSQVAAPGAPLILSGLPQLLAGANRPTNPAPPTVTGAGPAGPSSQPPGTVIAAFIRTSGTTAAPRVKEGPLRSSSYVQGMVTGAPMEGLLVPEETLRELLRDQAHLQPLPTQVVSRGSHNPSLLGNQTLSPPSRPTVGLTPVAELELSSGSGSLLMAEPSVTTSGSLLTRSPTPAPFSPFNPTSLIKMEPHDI
In short: as §1

ELK4 = molecular target: T9, ELK4 (Homo sapiens, UniProt P28324-2 1-405)
T9 sequence: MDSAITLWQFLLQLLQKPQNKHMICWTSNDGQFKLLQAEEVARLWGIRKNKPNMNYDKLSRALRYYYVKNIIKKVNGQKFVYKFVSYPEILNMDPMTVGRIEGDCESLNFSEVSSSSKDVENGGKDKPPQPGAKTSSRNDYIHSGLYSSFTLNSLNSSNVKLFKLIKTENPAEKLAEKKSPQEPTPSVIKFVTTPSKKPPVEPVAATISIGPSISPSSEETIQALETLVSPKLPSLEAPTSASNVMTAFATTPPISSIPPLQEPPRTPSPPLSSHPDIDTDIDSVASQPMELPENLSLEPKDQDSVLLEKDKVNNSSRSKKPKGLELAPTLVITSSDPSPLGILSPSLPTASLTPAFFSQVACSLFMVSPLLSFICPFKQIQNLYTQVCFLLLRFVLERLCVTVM
In short: as §1

ETV2 = molecular target: T10, ETV2 (Homo sapiens, UniProt O00321 1-342)
T10 sequence: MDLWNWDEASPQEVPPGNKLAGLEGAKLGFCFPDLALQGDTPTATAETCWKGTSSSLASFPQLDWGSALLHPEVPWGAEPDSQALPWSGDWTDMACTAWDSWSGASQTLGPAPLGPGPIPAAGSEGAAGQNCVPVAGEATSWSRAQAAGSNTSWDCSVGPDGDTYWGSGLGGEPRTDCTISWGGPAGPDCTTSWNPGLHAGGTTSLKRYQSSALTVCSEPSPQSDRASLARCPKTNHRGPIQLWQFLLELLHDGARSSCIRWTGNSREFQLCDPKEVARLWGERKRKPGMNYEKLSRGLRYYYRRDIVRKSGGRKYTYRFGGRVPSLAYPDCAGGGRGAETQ
In short: as §1

ELF3 = molecular target: T11, ELF3 (Homo sapiens, UniProt P78545 1-371)
T11 sequence: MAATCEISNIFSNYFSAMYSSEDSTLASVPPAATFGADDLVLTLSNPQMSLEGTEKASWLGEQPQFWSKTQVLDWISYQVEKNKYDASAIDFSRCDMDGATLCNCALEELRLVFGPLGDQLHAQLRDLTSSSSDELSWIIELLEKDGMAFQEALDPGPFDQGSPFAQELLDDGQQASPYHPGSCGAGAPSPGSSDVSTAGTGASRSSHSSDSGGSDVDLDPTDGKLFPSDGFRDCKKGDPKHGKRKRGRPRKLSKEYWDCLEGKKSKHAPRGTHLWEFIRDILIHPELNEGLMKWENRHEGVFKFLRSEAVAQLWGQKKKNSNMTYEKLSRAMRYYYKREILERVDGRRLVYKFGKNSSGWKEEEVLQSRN
In short: as §1

ETV1 = ETV1 (Homo sapiens, UniProt P50549 1-477)
Chain of ETV1 (P50549 whole entry): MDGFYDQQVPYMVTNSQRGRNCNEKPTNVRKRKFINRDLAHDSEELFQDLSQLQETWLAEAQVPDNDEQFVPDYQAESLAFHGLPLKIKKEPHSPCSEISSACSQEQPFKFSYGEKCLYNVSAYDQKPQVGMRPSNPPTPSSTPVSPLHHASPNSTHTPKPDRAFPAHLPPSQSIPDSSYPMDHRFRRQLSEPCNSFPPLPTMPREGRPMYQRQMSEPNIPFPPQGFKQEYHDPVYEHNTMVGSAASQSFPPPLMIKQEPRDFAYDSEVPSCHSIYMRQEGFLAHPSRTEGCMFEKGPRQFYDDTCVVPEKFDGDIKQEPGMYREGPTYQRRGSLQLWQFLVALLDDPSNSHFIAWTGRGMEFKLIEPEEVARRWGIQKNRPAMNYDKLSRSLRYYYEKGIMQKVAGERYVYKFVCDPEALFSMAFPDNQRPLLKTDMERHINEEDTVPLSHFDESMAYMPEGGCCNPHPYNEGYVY
In short: as §1

SPI1 = SPI1 (Homo sapiens, UniProt P17947 1-270)
In short: as §1

Sequence | binding signal (FLI1) | binding signal (ELK1) | binding signal (GABPA) | binding signal (ERG) | binding signal (ELF1) | binding signal (EHF) | binding signal (SPIB) | binding signal (ELK3) | binding signal (FEV) | binding signal (ETV5) | binding signal (SPIC) | binding signal (ELF4) | binding signal (ELK4) | binding signal (ETV2) | binding signal (ELF3) | binding signal (ETV1) | binding signal (SPI1)
ACACCC | 1.18 fold enrichment (6-mer frequency, TF over GST control) | 1.16 fold enrichment (6-mer frequency, TF over GST control) | 1.16 fold enrichment (6-mer frequency, TF over GST control) | 1.11 fold enrichment (6-mer frequency, TF over GST control) | 1.09 fold enrichment (6-mer frequency, TF over GST control) | 1.11 fold enrichment (6-mer frequency, TF over GST control) | 1.17 fold enrichment (6-mer frequency, TF over GST control) | 1.08 fold enrichment (6-mer frequency, TF over GST control) | 1.08 fold enrichment (6-mer frequency, TF over GST control) | 1.08 fold enrichment (6-mer frequency, TF over GST control) | 1.19 fold enrichment (6-mer frequency, TF over GST control) | 1.07 fold enrichment (6-mer frequency, TF over GST control) | 1.05 fold enrichment (6-mer frequency, TF over GST control) | 1.07 fold enrichment (6-mer frequency, TF over GST control) | 1.01 fold enrichment (6-mer frequency, TF over GST control) | 1.14 fold enrichment (6-mer frequency, TF over GST control) | –
TGTCTG | 1 fold enrichment (6-mer frequency, TF over GST control) | 1.1 fold enrichment (6-mer frequency, TF over GST control) | 1.11 fold enrichment (6-mer frequency, TF over GST control) | 1.05 fold enrichment (6-mer frequency, TF over GST control) | 1.06 fold enrichment (6-mer frequency, TF over GST control) | – | 1.16 fold enrichment (6-mer frequency, TF over GST control) | – | 1.15 fold enrichment (6-mer frequency, TF over GST control) | 1.09 fold enrichment (6-mer frequency, TF over GST control) | 1.33 fold enrichment (6-mer frequency, TF over GST control) | 1.04 fold enrichment (6-mer frequency, TF over GST control) | 1.02 fold enrichment (6-mer frequency, TF over GST control) | 1.21 fold enrichment (6-mer frequency, TF over GST control) | 1.21 fold enrichment (6-mer frequency, TF over GST control) | 1.04 fold enrichment (6-mer frequency, TF over GST control) | 1.17 fold enrichment (6-mer frequency, TF over GST control)
CACCTC | 1.12 fold enrichment (6-mer frequency, TF over GST control) | 1.15 fold enrichment (6-mer frequency, TF over GST control) | 1.2 fold enrichment (6-mer frequency, TF over GST control) | 1.17 fold enrichment (6-mer frequency, TF over GST control) | 1.2 fold enrichment (6-mer frequency, TF over GST control) | 1.27 fold enrichment (6-mer frequency, TF over GST control) | 1.1 fold enrichment (6-mer frequency, TF over GST control) | 1.09 fold enrichment (6-mer frequency, TF over GST control) | 1.11 fold enrichment (6-mer frequency, TF over GST control) | 1.13 fold enrichment (6-mer frequency, TF over GST control) | 1.22 fold enrichment (6-mer frequency, TF over GST control) | 1.23 fold enrichment (6-mer frequency, TF over GST control) | 1.14 fold enrichment (6-mer frequency, TF over GST control) | 1.2 fold enrichment (6-mer frequency, TF over GST control) | 1.1 fold enrichment (6-mer frequency, TF over GST control) | 1.19 fold enrichment (6-mer frequency, TF over GST control) | –
